Some test systems named below: SK-MEL-2 melanoma; SN12C renal; TK-10 renal; ACHN renal; CAKI-1 renal; CCRF-CEM leukemia; MOLT-4 leukemia; UO-31 renal; A498 renal; EKVX NSCLC.
Common to all, as to assay: NCI-60 one-dose screen, 48 h (100 = growth as untreated, 0 = no growth, -100 = all killed)
Details in all cases: 10 µM unless noted

About 83,000 compounds went through this panel and 20% of them were active in at least one assay; those are over-represented in the sample as a whole.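 Negative percent growth values reflect cell death: -40 means 40% of the cells present at the start died, and -100 means all died.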 Unmarked numbers belong to inactive results. The source made the active and inactive calls. How the source made its calls: active means growth percent below 10; inactive means the rest.

As for `COc1cccc2cc(-c3cc4ccccc4[nH]3)/c(=N\NC(=O)c3ccc(Cl)cc3)oc12`, the growth was 68.3% in the experiment with SK-MEL-2 melanoma; 43% with SN12C renal; 46.7% with TK-10 renal; 17.3% in the experiment with ACHN renal; 30.7% in the experiment on CAKI-1 renal; 16.6% in the experiment on CCRF-CEM leukemia. Also, in the experiment on MOLT-4 leukemia, the growth was 15.5%.

Regarding `COc1c(N2CC3CCCNC3C2)c(F)cc2c(=O)c(C(=O)N/N=C/c3c[nH]c4ccccc34)cn(C3CC3)c12` (configuration not stated), the growth in the experiment on SK-MEL-2 melanoma is 110%; in the experiment on SN12C renal, 95.7%; in the experiment with UO-31 renal, 77.2%; in the experiment on TK-10 renal it was 137%; in the experiment on ACHN renal it was 99.8%; in the experiment on CAKI-1 renal, 98.7%. Also, the growth with A498 renal is 118%; with CCRF-CEM leukemia, 71.2%; with MOLT-4 leukemia it was 74.1%.

As for `CC(=O)c1ccc(Nc2nc(SCC(C)C)nc(-c3ccccc3)c2C#N)cc1`, the growth in the experiment with SK-MEL-2 melanoma is 76.7%; in the experiment on UO-31 renal, 111%; with TK-10 renal, 98.4%; in the experiment with ACHN renal, 47.8%; in the experiment with CAKI-1 renal, 69.6%; with A498 renal it was 107%. Also, the growth in the experiment on CCRF-CEM leukemia and in the experiment on MOLT-4 leukemia was 102% throughout.

As for `CC(C)(C)c1ccc(C(=O)Nc2sc3c(c2C(N)=O)CCC(O)C3)cc1` (configuration not stated), the growth with SK-MEL-2 melanoma was 80.3%; with SN12C renal, 74.8%; in the experiment on UO-31 renal, 49.1%; with TK-10 renal, 82.8%; in the experiment with ACHN renal it was 25.4%; in the experiment with CAKI-1 renal it was 5.67% (active). In addition, the growth with A498 renal is 78%; in the experiment with CCRF-CEM leukemia, 53.1%; in the experiment on MOLT-4 leukemia it was 56.4%.

Turning to `COc1cc(-c2nn(C(C)(C)C)cc2-c2ccnc(NCCCNS(=O)(=O)c3ccc(F)cc3)n2)ccc1Cl`, the growth was 86.9% with SK-MEL-2 melanoma; 52.5% with SN12C renal; 68.8% in the experiment on TK-10 renal; 83.6% with ACHN renal; 25% in the experiment on CAKI-1 renal; 51.9% with A498 renal. The growth in the experiment with MOLT-4 leukemia is 49.5%.

`Nn1c(N/N=C/c2nc3ccccc3s2)n[nH]c1=S`: the growth in the experiment with SK-MEL-2 melanoma was 107%; in the experiment on SN12C renal, 86.3%; in the experiment on UO-31 renal it was 58%; in the experiment with TK-10 renal it was 88.3%; with ACHN renal it was 98%; in the experiment on CAKI-1 renal it was 66.7%. Moreover, the growth in the experiment on A498 renal was 77.5%; with MOLT-4 leukemia it was 115%.

For `CCOc1cccc(-c2nc3sccn3c2-c2ccnc(S(C)(=O)=O)n2)c1`, the growth with SK-MEL-2 melanoma was 108%; in the experiment on SN12C renal, 98.4%; with UO-31 renal it was 97.1%; in the experiment with TK-10 renal, 119%; in the experiment with ACHN renal, 87.6%; in the experiment on CAKI-1 renal, 86.3%. For the same compound, the growth was 73.3% in the experiment with A498 renal, 99.6% with CCRF-CEM leukemia and 101% with MOLT-4 leukemia.

With `O=S(=O)(Oc1ccc(-c2nnc(Nc3ccccc3)s2)cc1)C(F)(F)C(F)(F)C(F)(F)C(F)(F)C(F)(F)C(F)(F)F`, the growth in the experiment on EKVX NSCLC is 99.1%; with SN12C renal, 98.7%; with UO-31 renal, 98.2%; in the experiment with TK-10 renal it was 109%; in the experiment with ACHN renal, 103%; with CAKI-1 renal, 92.7%. The growth in the experiment on A498 renal was 99.5%; with CCRF-CEM leukemia, 102%; in the experiment with MOLT-4 leukemia it was -29.1% (active).

On to `O=C(NNc1nc2cc(F)ccc2n2c(CO)ccc12)c1cnccn1`, for which the growth in the experiment on SK-MEL-2 melanoma is 21.7%; in the experiment on SN12C renal, 21.5%; in the experiment on UO-31 renal, 8.71% (active); in the experiment on TK-10 renal, 21%; in the experiment on ACHN renal, 10.2%; with A498 renal, 8.46% (active). Further, the growth was 7.36% (active) in the experiment on CCRF-CEM leukemia and 2.51% (active) in the experiment on MOLT-4 leukemia.

Take `C=C1CC[C@@H]2[C@]3(C)COC(c4ccccc4)O[C@@H]3CC[C@@]2(C)[C@@H]1C/C=C1/C(=O)OC[C@H]1O` (some centres not stated): the growth with SK-MEL-2 melanoma was 93.3%; in the experiment with SN12C renal, 79.9%; in the experiment on UO-31 renal, 75.7%; with TK-10 renal it was 109%; in the experiment with ACHN renal, 100%; with CAKI-1 renal it was 83.7%. In addition, the results for the growth in the experiment on A498 renal, with CCRF-CEM leukemia and with MOLT-4 leukemia were 109%, 9.03% (active) and 84%, respectively.

`CCCn1cnc2c(c1=N)C(c1ccc(F)cc1)c1sc3c(CC)cccc3c1O2` (configuration not stated): the growth with SK-MEL-2 melanoma was 49.4%; in the experiment with SN12C renal, 20.6%; with UO-31 renal it was 27%; with TK-10 renal, 61.3%; in the experiment with ACHN renal it was 18.3%; in the experiment with CAKI-1 renal it was 20.7%. In addition, the growth with A498 renal is -25.7% (active); in the experiment with CCRF-CEM leukemia it was 8.39% (active); with MOLT-4 leukemia, 9.49% (active).

For the compound `C#CCOC(=O)[C@@H]1CCCN1CC#C`, the growth with EKVX NSCLC was 86.3%; in the experiment with SN12C renal, 92.6%; in the experiment with UO-31 renal it was 66.1%; in the experiment on TK-10 renal, 96.2%; in the experiment with ACHN renal, 85.7%; in the experiment on CAKI-1 renal it was 76.3%. Moreover, the growth in the experiment with A498 renal is 93.5%; in the experiment on CCRF-CEM leukemia, 81.9%; with MOLT-4 leukemia, 61.5%.

On to `CC(=O)C1=C(C)NC(NN)=NC1c1cccc(Cl)c1` (configuration not stated), for which the growth in the experiment with SK-MEL-2 melanoma was 112%; with SN12C renal, 98.2%; with UO-31 renal, 85.9%; in the experiment with TK-10 renal it was 152%; in the experiment on ACHN renal, 99.4%; in the experiment with CAKI-1 renal it was 91%. Moreover, the growth is 93.2% with A498 renal, 97% in the experiment with CCRF-CEM leukemia and 96.8% with MOLT-4 leukemia.

Consider `Cn1ccnc1C(=O)/C=C/c1ccc(CNC(=O)c2ccc(S(F)(F)(F)(F)F)cc2)cc1`, for which the growth is 92.9% in the experiment on SK-MEL-2 melanoma; 25.6% in the experiment on SN12C renal; 34.7% in the experiment with UO-31 renal; 91.1% with TK-10 renal; 49.8% in the experiment with ACHN renal; 47% in the experiment on CAKI-1 renal. Further, the growth in the experiment with A498 renal is 73.5%; in the experiment with CCRF-CEM leukemia, 2.63% (active); with MOLT-4 leukemia it was 0.864% (active).

Regarding `COc1ccc(/C=N/NC2=NC3C(S2)N(C)C(=O)N3C)cc1` (configuration not stated), the growth with SK-MEL-2 melanoma is 29.9%; in the experiment with SN12C renal, 44.3%; in the experiment with UO-31 renal, 45%; with TK-10 renal, 76.2%; in the experiment with ACHN renal it was 42.7%; in the experiment with CAKI-1 renal it was 24%. For the same compound, the results for the growth in the experiment on A498 renal and with MOLT-4 leukemia were -17.5% (active) and 20.3%, respectively.

These data come from PubChem BioAssay (NCI).
